Source: PubChem BioAssay
PMP22 txn prim: modulators of PMP22 gene transcription in S16 Schwann cells; S16 Pmp22-F2sN Schwann cells, FLuc/NLuc coincidence luminescence, 24 h; Potency, µM (doses to about 57.5 µM), without a hit: at the top dose activity change, negative = inhibition, most hits filed as inhibitors; 2% of 43,000 active; AID 1508649; active = clear falling dose curves in both reporters; inconclusive = both reporters move, but less clearly or upward; inactive = either reporter flat; the % is the NLuc reporter signal; note: potency is the fitted concentration of half-maximal effect; % is set by controls: 0 for no effect and ±100 for the full control effect
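S16 Schwann cells carrying FLuc/NLuc coincidence reporter in the Pmp22 3' UTR treated with compound 24 h at 37C; FLuc then NLuc luminescence read sequentially by dual-luciferase reagents.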
OvCa metastasis: blocks SKOV3ip1 adhesion and invasion in omental model | 0.1% of 46,000 active | Potency, µM (top dose mostly 45.8 µM), for the others: at the top dose activity change, negative = inhibition, most hits filed as inhibitors | SKOV3ip1-GFP adhesion/invasion on 3D omental model, fluorescence | AID 1963576;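 note: potency is the fitted concentration of half-maximal effect; plate controls were DMSO wells for no effect and tomatine positive control wells for full effect; nearly all actives have a fitted effect of over 65% in size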
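Adhesion/invasion was scored as fixed GFP-labeled SKOV3ip1 cell counts (488/509 nm), normalized to DMSO and tomatine controls. Cancer cells in serum-free medium, with four compound doses (0.36-46 umol/L), sat 2 hr at RT then 16 hr at 37 C on a 48 hr fibroblast/mesothelial/ECM culture.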
p53null 39C kill: kills p53 null cells at the nonpermissive temperature | H1299 p53-null (neo) cells, 39C, ATPlite viability, 24 h | Potency, µM (series often up to 46.1 µM), for the others: at the top dose activity, negative = cell killing, hits mostly cytotoxic | 0.97% of 55,000 active | AID 904;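 note: potency is the fitted concentration of half-maximal effect; 0% = DMSO only and -100% = full killing by 100 µM tamoxifen; nearly all actives have a fitted effect of over 50% in size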
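Temperature-shift cytotoxicity format: compound titrations on p53-null or A138V-expressing H1299 cells held 24 hr at 39C, cell ATP then measured, AC50 from Hill model.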
S16 F2sN tox: toxic to S16 Pmp22-F2sN Schwann cells | S16 Pmp22-F2sN Schwann cells viability, CellTiter-Glo, 24 h | Potency, µM (highest dose often 57.5 µM), without a hit: top-dose activity change, negative = cytotoxicity, usual class: cytotoxic | 0.48% of 43,000 active | AID 1508642; note: potency is the fitted concentration of half-maximal effect; % is set by controls: 0 for no effect and ±100 for the full control effect; nearly all actives have a fitted effect of over 65% in size
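S16 Pmp22-F2sN Schwann cells (500-1,000/well) in phenol-red-free DMEM with 10% FBS received 23 nL compound by pin tool for 24 h at 37 °C. Viability was then read as CellTiter-Glo luminescence after 15 min at room temperature.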
mTORC1 inh: reduces mTORC1 signaling in Tsc2 and p53 null MEF cells | 0.78% of 44,000 active | Potency, µM (series often up to 38.3 µM), inactives show top-dose activity change, negative = inhibition, usual class: inhibitors | Tsc2-/- p53-/- MEF, phospho-rpS6 immunofluorescence/PI, 24 h | AID 493208;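 note: potency is the fitted concentration of half-maximal effect; plate controls were DMSO for no effect and rapamycin for full effect; nearly all actives have a fitted effect of over 50% in size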
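Plate MEFs (Tsc2-/-, p53-/-, empty vector) in DMEM/10% FBS; after 24 h add compound, incubate 24 h at 37 degree Celsius; fix in PFA/TX-100, block, stain phospho-rpS6 and 10 uM PI; scan at 488 nm; report % positive cells.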
p53null 32C kill: selectivity test: cytotoxicity in p53 null cells, permissive temperature; H1299-neo p53 null cells, ATP luminescence, 24 h, 32C; Potency, µM (doses to about 46.1 µM), for the others: at the highest dose activity change, negative = cytotoxicity, actives largely listed as cytotoxic; 0.62% of 55,000 active; AID 903;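 note: potency is the fitted concentration of half-maximal effect; 0% = DMSO only and -100% = full killing by 100 µM tamoxifen; nearly all actives have a fitted effect of over 55% in size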
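H1299-neo, 600 cells/well; overnight 37C; cpd up to 46 uM, 24 h at 32C; ATPlite luminescence after 20 min RT; normalized to DMSO (0%) and tamoxifen 100 uM (100% kill); Hill-fit AC50.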
NLuc saturating: counter-screen for PMP22 expression modulators: NanoLuc inhibition, saturating substrate | shares compounds with PMP22 txn prim | Secreted NLuc enzyme (filtered S16 cell medium), Nano-Glo luminescence | Potency, µM (top dose mostly 57.5 µM), for inactives: at the highest dose activity change, negative = inhibition, actives largely listed as inhibitors | 4% of 690 active; note: potency is the fitted concentration of half-maximal effect; % is set by controls: 0 for no effect and ±100 for the full control effect
NLuc Km ctr: NanoLuc inhibition at Km substrate, PMP22 artifact check; shares compounds with PMP22 txn prim; secreted NLuc enzyme, coelenterazine luminescence, Km conditions; Potency, µM (highest dose often 57.5 µM), for the others: at the top dose activity change, negative = inhibition, usual class: inhibitors; 5% of 690 active; AID 1508639; note: potency is the fitted concentration of half-maximal effect; % is set by controls: 0 for no effect and ±100 for the full control effect
FLuc ctr PMP22: inhibits firefly luciferase, PMP22 counter-screen | shares compounds with PMP22 txn prim | purified P. pyralis FLuc, luminescence, 10 min | Potency, µM (highest dose often 57.5 µM), inactives show top-dose activity, negative = inhibition, hits mostly inhibitors | 690 tested, under 10 active | AID 1508640; note: % of control where 0% means no effect
Target sequence (P08659 whole entry, looked up): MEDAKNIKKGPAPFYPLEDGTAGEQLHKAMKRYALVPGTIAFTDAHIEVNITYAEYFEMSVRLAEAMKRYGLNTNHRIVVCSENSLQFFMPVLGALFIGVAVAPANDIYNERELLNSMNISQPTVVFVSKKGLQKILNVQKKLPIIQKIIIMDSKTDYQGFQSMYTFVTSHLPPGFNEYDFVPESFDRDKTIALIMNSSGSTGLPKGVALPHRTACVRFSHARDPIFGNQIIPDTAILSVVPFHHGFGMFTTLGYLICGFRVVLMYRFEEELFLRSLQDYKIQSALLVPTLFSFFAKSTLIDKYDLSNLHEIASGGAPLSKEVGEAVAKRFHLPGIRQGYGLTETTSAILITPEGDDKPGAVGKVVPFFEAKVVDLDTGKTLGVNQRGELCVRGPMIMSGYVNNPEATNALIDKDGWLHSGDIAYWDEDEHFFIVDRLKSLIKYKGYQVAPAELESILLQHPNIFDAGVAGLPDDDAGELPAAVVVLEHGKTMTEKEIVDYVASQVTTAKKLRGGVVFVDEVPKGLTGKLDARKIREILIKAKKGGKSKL
S16 viab conf: S16 Schwann cell cytotoxicity, confirmatory; shares compounds with PMP22 txn prim; AID 1508641; S16 Schwann cells viability, CellTiter-Glo ATP luminescence, 24 h; Potency, µM (titrated, usually from 57.5 µM), for inactives: at the highest dose activity change, negative = viability loss, actives largely listed as cytotoxic; 7% of 690 active; note: potency is the fitted concentration of half-maximal effect; % is set by controls: 0 for no effect and ±100 for the full control effect
PMP22 txn cnf: PMP22 transcription modulation, confirmatory; shares compounds with PMP22 txn prim; S16 Schwann cells Pmp22-F2sN, dual luciferase, 24 h; Potency, µM (top dose mostly 57.5 µM), for inactives: at the top dose activity change, negative = inhibition, actives largely listed as inhibitors; 22% of 690 active; active = clear falling dose curves in both reporters; inconclusive = both reporters move, but less clearly or upward; inactive = either reporter flat; the % is the FLuc reporter signal; note: potency is the fitted concentration of half-maximal effect
PMP22 prot conf: rat PMP22 protein level modulation, confirmatory; shares compounds with PMP22 txn prim; S16 Schwann cells Pmp22-HiBiT, luminescence, 48 h; Potency, µM (top dose mostly 27.9 µM), inactives show top-dose activity change, negative = inhibition, actives largely listed as inhibitors; 95 tested, under 10 active; AID 1508647
Target sequence (P25094 whole entry, looked up): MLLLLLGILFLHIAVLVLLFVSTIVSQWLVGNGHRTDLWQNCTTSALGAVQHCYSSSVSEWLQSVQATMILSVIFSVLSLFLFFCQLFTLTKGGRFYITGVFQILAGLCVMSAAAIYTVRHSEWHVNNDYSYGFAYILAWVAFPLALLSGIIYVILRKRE
Numbers without * were called inactive; i = inactive; u = inconclusive; x = not tested or not shown. Compounds with a hit are over-represented: about 3.1% of the library has one in this group of screens. Unless noted, calls come from the whole dose curve; as a rule, active = well fitted curve in the direction sought with a large enough effect; inconclusive = small, poorly fitted or top-dose-only effect, or another doubt; inactive = no such curve, though single readings can be large; an effect the other way counts as inactive or inconclusive.

SMILES	PMP22 txn prim	OvCa metastasis	p53null 39C kill	S16 F2sN tox	mTORC1 inh	p53null 32C kill	NLuc saturating	NLuc Km ctr	FLuc ctr PMP22	S16 viab conf	PMP22 txn cnf	others
COc1ccc(OCC(O)Cn2c(=N)n(CCN3CCCCC3)c3ccccc32)cc1 (stereo unspecified)	u	u	u	u	x	-5.7%	x	x	x	x	x
CCN1CCOC(=O)C1CC(=O)Nc1cc(Cl)ccc1C (stereo unspecified)	10.6µM*	i	x	u	u	x	-7.7%	0.1%	-5.9%	u	u
CC(=O)N1CCc2c(sc(NC(=O)CSc3ccccc3)c2-c2nc3ccccc3s2)C1	4.01µM*	i	12.2%	u	-19.2%	7.8%	u	u	-4.1%	u	13.1µM*	PMP22 prot conf=u
Cc1ccc(NS(=O)(=O)c2ccc3[nH]c4c(c3c2)CCCC4)cc1N(C)C	16.8µM*	-20.2%	-15.7%	u	-16.8%	16.8%	2.1%	-19.8%	1.4%	7.0%	u
CCCC1=Nc2cc(C(=O)NC3CCCC3)ccc2Sc2ccc(C)cc21	3.65µM*	-7.7%	u	1.8%	-9.9%	23.8%	-7.7%	-1.1%	8.5%	-2.4%	4.44µM*
Cc1cncn1CCc1nc2c3ccccc3nc(SCC(=O)Nc3ccc(F)cc3)n2n1	-19.9%	0.6%	-2.1%	5.0%	0.2%	-1.7%	x	x	x	x	x
CC(C)C[C@H](NC(=O)CNC(=O)c1cc(Cl)ccc1Cl)B(O)O	x	-8.7%	x	x	x	x	x	x	x	x	x
CC(=O)OC1C(C)OC(Oc2c(-c3ccc(O)cc3)oc3cc(O)cc(O)c3c2=O)C(O)C1OC(C)=O (stereo unspecified)	x	-6.7%	x	x	x	x	x	x	x	x	x
CCOCCCNC(=O)c1ccc(-n2c(-c3ccccc3)cc3c2CCC(C)C3)cc1 (stereo unspecified)	17.9µM*	-1.6%	u	-2.9%	u	-14.1%	-7.3%	0.2%	-7.8%	3.5%	u	PMP22 prot conf=4.6%
CC(C)C[C@H](NC(=O)c1cc2ccccc2s1)C(=O)N1CCN(C(=O)[C@H](CO)NS(=O)(=O)c2ccc(Cl)cc2Cl)CC1	x	2.6%	x	x	x	x	x	x	x	x	x
O=S(=O)(NCC(c1ccco1)S(=O)(=O)c1cccs1)c1ccc(Cl)cc1 (stereo unspecified)	15µM*	-25.7%	-10.8%	-13.8%	18.5µM*	11.1%	u	u	-5.6%	8.3%	7.56µM*	PMP22 prot conf=-26.5%
Cc1cccc(CCNC(=O)c2cc3c(s2)-c2c(C)cccc2OC3)c1	u	-16.6%	-23.4%	u	-3.0%	-6.0%	x	x	x	x	x
O=c1cc(CN2CCOCC2)occ1OCCCCCSc1ccnc2cc(C(F)(F)F)ccc12	x	-0.8%	x	x	x	x	x	x	x	x	x
Cc1ccc(S(=O)(=O)Nc2ccc(-c3cn4ccc(C)cc4n3)cc2)cc1	x	x	8.1%	x	x	x	x	x	x	x	x
CC1=C(CC(=O)O)c2cc(F)ccc2C1=Cc1ccc(S(C)=O)cc1 (stereo unspecified)	x	36.6%	x	x	x	x	x	x	x	x	x
NCc1c[nH]c(=S)n1[C@H]1CCc2c(F)cc(F)cc2C1	x	31.8%	x	x	x	x	x	x	x	x	x
Cc1cccc(C(=O)Nc2ccc3nc(SCCOc4ccccc4)sc3c2)c1	u	i	-1.2%	18.7%	0.5%	-9.9%	x	x	x	x	x
O=C(C=CC#Cc1cccc(NS(=O)(=O)c2ccccc2)c1)NO	x	-9.7%	x	x	x	x	x	x	x	x	x
COc1ccccc1Nc1c2c(nc3ccc(NC(=O)c4cccc(F)c4)cc13)CCCC2	10µM*	u	10µM*	u	u	u	-27.2%	-10.9%	-2.2%	13.7µM*	11.5µM*
CC[C@H](CC#N)OC(=O)N[C@@H](C)c1cccc(NC(=O)Nc2ccc(-c3cnco3)c(OC)c2)c1	x	-25.2%	x	x	x	x	x	x	x	x	x
CSc1cccc(-n2nnc(-c3nsc(NC(=O)c4cccs4)n3)c2C)c1	-38.2%	-3.0%	u	-14.4%	-1.1%	-6.1%	x	x	x	x	x
CCN(CC)c1ccc(NC(=O)C2COc3ccc(OC)cc3C2)c(C)c1 (stereo unspecified)	11.7µM*	-7.5%	u	u	-14.2%	-16.5%	-8.0%	-1.6%	-2.6%	u	14.5µM*	PMP22 prot conf=u
CCOc1ccc(CN2C(=O)C(=O)c3cccc(C)c32)cc1OC	11.3µM*	-5.1%	20µM*	14.0%	-21.5%	-0.6%	u	u	-12.9%	-11.5%	u
CCCn1c(=N)c(C(=O)NC(C)c2ccccc2)cc2c(=O)n3ccccc3nc21 (stereo unspecified)	14.1µM*	8.9%	10.7%	0.1%	0.3%	-10.7%	-10.2%	-16.5%	-4.6%	14.4%	4.65µM*	PMP22 prot conf=-17.4%
CCOc1ccc(OCC)c(NC(=O)c2nnn(CC(=O)Nc3cc(Cl)ccc3OC)c2N)c1	11.3µM*	u	-6.8%	14.3%	-17.1%	-16.5%	-3.6%	6.6%	6.6%	u	13.7µM*
CCn1c(C(=O)N(C2CC2)C2CC2)cc2c3c(ncn3C)c(Nc3cc(C)n(C)n3)nc21	x	-5.2%	x	x	x	x	x	x	x	x	x
